Source: PubChem BioAssay (Tox21)
Inconclusive results are not listed. Where a structure was tested more than once in an assay, its records may differ in their call. The source made the active and inactive calls. Calls come from the whole dose curve.

Assays:
[1] = biological target: Acetylcholinesterase (Homo sapiens) (UniProt P22303); assay: Acetylcholinesterase (AChE) small molecule antagonists: colormetric cell-based qHTS assay (AID 1347395); note: nearly all actives have a fitted effect of over 30% in size; note: potency is the fitted concentration of half-maximal effect
Sequence of Acetylcholinesterase (Homo sapiens) (P22303 whole entry, looked up): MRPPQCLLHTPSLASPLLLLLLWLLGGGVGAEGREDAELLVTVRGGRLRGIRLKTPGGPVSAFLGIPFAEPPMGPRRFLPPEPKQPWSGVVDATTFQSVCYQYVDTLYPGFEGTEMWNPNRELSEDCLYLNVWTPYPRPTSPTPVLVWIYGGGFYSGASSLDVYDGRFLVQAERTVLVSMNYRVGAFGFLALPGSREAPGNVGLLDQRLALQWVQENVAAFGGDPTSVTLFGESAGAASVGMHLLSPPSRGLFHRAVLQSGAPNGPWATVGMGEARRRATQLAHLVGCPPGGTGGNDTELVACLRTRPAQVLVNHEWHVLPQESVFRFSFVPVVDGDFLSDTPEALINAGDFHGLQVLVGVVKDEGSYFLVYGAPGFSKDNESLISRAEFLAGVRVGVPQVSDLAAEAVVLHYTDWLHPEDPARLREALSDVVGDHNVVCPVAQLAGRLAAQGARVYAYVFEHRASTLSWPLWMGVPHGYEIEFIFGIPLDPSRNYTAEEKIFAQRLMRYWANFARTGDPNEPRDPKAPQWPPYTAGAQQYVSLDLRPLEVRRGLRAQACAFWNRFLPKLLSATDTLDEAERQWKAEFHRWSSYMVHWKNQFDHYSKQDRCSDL
Outline: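 Colorimetric readout: DTNB quantifies thiocholine from acetylthiocholine hydrolysed by endogenous AChE of SH-SY5Y cells (2,000/well, plated overnight). Compound pretreatment 30 min, substrate incubation 90 min, both 37 C.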

[2] = biological target: Acetylcholinesterase (Homo sapiens) (UniProt P22303); assay: Acetylcholinesterase (AChE) small molecule antagonists: enzyme-based qHTS assay (AID 1347397); conditions: Potency: AChE enzyme activity inhibition; outcome: AChE enzyme activity inhibition; note: nearly all actives have a fitted effect of over 55% in size
Outline: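 Enzyme inhibition was scored from DTNB-detected thiocholine formed by recombinant human AChE acting on acetylthiocholine. The 30 min compound preincubation and 10 min substrate reaction were both run at room temperature, with DMSO as vehicle control.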

[3] = biological target: Acetylcholinesterase (Homo sapiens) (UniProt P22303); assay: Acetylcholinesterase (AChE) small molecule antagonists: fluorescence cell-based qHTS assay (AID 1347398); conditions: Potency: AChE activity; outcome: AChE activity; note: nearly all actives have a fitted effect of over 50% in size; note: potency is the fitted concentration of half-maximal effect
Outline: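 Endogenous acetylcholinesterase of SH-SY5Y neuroblastoma cells is measured in situ. After overnight attachment and 30 min compound exposure, cells receive acetylthiocholine and Thiolite Green; fluorescence is read after 40 min at room temperature.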

[4] = biological target: Acetylcholinesterase (Homo sapiens) (UniProt P22303); assay: Acetylcholinesterase (AChE) small molecule antagonists: enzyme-based qHTS assay with human liver microsomes (AID 1347399); conditions: Potency: qHTS inhibition; outcome: qHTS inhibition; note: nearly all actives have a fitted effect of over 60% in size
Outline: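 Recombinant human AChE (50 mU/mL in the enzyme mix) and human liver microsomes (0.25 mg/mL final) were preincubated with compound and NADPH (0.25 mg/mL final) for 30 min at 37 C. Acetylthiocholine/DTNB was then added; thiocholine was read colorimetrically after 10 min at room temperature.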
% is set by controls: 0 for no effect and ±100 for the full control effect.

O=C(c1ccccc1)C1(O)CCCCC1
inactive: Potency [1] | Potency [2] | Potency [3] | Potency [4]

CC(C)(C)N
inactive: Potency [1] | Potency [2] | Potency [3] | Potency [4]

CC/C=C\C#N
inactive: Potency [1] | Potency [2] | Potency [3] | Potency [4]

CC(C)C(=O)c1c(C(C)C)nn2ccccc12
inactive: Potency [1] | Potency [2] | Potency [3] | Potency [4]

CC(=O)/C=C/c1ccco1
inactive: Potency [1] | Potency [2] | Potency [3] | Potency [4]

CC(C)N(c1ccccc1)C(C)C
inactive: Potency [1] | Potency [2] | Potency [3] | Potency [4]

CCCOc1ccc2nc(NC(=O)OC)[nH]c2c1
inactive: Potency [1] | Potency [2] | Potency [3] | Potency [4]

CC1=CC(O)CC(C)(C)C1 (stereo not given)
inactive: Potency [1] | Potency [2] | Potency [3] | Potency [4]

CC(=O)NCCCCCC(=O)O
inactive: Potency [1] | Potency [2] | Potency [3] | Potency [4]

CC(C)NCC(O)c1cc(O)cc(O)c1 (stereo not given)
inactive: Potency [1] | Potency [2] | Potency [3] | Potency [4]

CC[C@@]1(O)C(=O)OCc2c1cc1n(c2=O)Cc2cc3c(CN(C)C)c(O)ccc3nc2-1
inactive: Potency [1] | Potency [2] | Potency [3] | Potency [4]

O=Cc1ccc(Cl)c([N+](=O)[O-])c1
inactive: Potency [2] | Potency [3] | Potency [4]
active: Potency [1] 39.9 µM

C=CCOCC(CO)(COCC=C)COCC=C
inactive: Potency [1] | Potency [2] | Potency [3] | Potency [4]

CCOC(=O)/C=C/C(=O)O
inactive: Potency [1] | Potency [2] | Potency [3] | Potency [4]

COc1ccc(O)cc1
inactive: Potency [1] | Potency [2] | Potency [3] | Potency [4]

CCC(=O)OC(C)(C)C1CC=C(C)CC1 (stereo not given)
inactive: Potency [1] | Potency [2] | Potency [3] | Potency [4]

CC(C)(C)NCCO
inactive: Potency [1] | Potency [2] | Potency [3] | Potency [4]

C[N+]1(CC2COC(c3ccccc3)(c3ccccc3)O2)CCCCC1 (stereo not given)
inactive: activity, negative = inhibition [1] -0.268% [at 23.6 µM] | activity change, negative = inhibition [2] 0.437% [at 23.6 µM] | activity change, negative = inhibition [3] -6.49% [at 23.8 µM] | activity change, negative = inhibition [4] 4.03% [at 23.6 µM]

C=CCn1c(=O)n([C@@H]2O[C@H](CO)[C@@H](O)[C@H]2O)c2nc(N)[nH]c(=O)c21
inactive: Potency [1] | Potency [2] | Potency [3] | Potency [4]

C=C1C[C@H]2[C@@H]3C=C(C)C4=CC(=O)CC[C@]4(C)[C@H]3CC[C@]2(C)[C@@]1(OC(C)=O)C(C)=O
inactive: Potency [1] | Potency [2] | Potency [3] | Potency [4]

CCOc1ccc([N+](=O)[O-])cc1
inactive: Potency [1] | Potency [2] | Potency [3] | Potency [4]

CC(C)NC(=O)c1ccccc1N
inactive: Potency [1] | Potency [2] | Potency [3] | Potency [4]

Oc1ccc(Cl)cc1Sc1cc(Cl)ccc1O
inactive: Potency [1] | Potency [2] | Potency [3] | Potency [4]

CCCCOCC(C)O (stereo not given)
inactive: Potency [1] | Potency [2] | Potency [3] | Potency [4]

C=CCCCCCCCCOC(C)=O
inactive: Potency [1] | Potency [2] | Potency [3] | Potency [4]

C[N+]1(CC2COC(c3ccccc3)(C3CCCCC3)O2)CCCCC1 (stereo not given)
inactive: Potency [1] | Potency [2] | Potency [3] | Potency [4]

O=C(O)CCSCCC(=O)O
inactive: Potency [1] | Potency [2] | Potency [3] | Potency [4]

CC(COCCO)OCCO (stereo not given)
inactive: Potency [1] | Potency [2] | Potency [3] | Potency [4]

ClC/C=C/CCl
inactive: Potency [1] | Potency [2] | Potency [3] | Potency [4]

CCC(C)OC(=O)N1CCCCC1CCO (stereo not given)
inactive: Potency [1] | Potency [2] | Potency [3] | Potency [4]

OC[C@H]1O[C@@H](OCCc2ccc(O)cc2)[C@H](O)[C@@H](O)[C@@H]1O
inactive: Potency [1] | Potency [2] | Potency [3] | Potency [4]

CCC(CO)CO
inactive: Potency [1] | Potency [2] | Potency [3] | Potency [4]

CCCCCCCCCCCCCCCC(=O)OC
inactive: activity, negative = inhibition [1] 2.77% [at 23.6 µM] | activity change, negative = inhibition [2] -0.557% [at 23.6 µM] | activity change, negative = inhibition [3] 2.99% [at 23.8 µM] | activity change, negative = inhibition [4] 0.243% [at 23.6 µM]

C/C=C(\C)C(=O)OCCC(C)CCC=C(C)C (stereo not given)
inactive: Potency [1] | Potency [2] | Potency [3] | Potency [4]

NCCCC[C@H](N[C@@H](CCc1ccccc1)C(=O)O)C(=O)N1CCC[C@H]1C(=O)O
inactive: Potency [1] | Potency [2] | Potency [3] | Potency [4]

Cc1ccc(NC=O)c(C)c1
inactive: Potency [1] | Potency [2] | Potency [3] | Potency [4]

O=S1(=O)c2cccc3cccc(c23)N1CCCN1CCN(c2ccc(F)cc2)CC1
inactive: Potency [1] | Potency [2] | Potency [3] | Potency [4]

CC1(C)COCN1
inactive: Potency [1] | Potency [2] | Potency [3] | Potency [4]

O=C(O)CCCCCCCCCCCC(=O)O
inactive: Potency [1] | Potency [2] | Potency [3] | Potency [4]

Cn1c(=O)[nH]c2ncn(C)c2c1=O
inactive: Potency [1] | Potency [2] | Potency [3] | Potency [4]

CCCC1C(CC)=CC(CC)=CN1c1ccccc1 (stereo not given)
inactive: Potency [1] | Potency [2] | Potency [3] | Potency [4]

CC(C)C(C)(C)C(C)(C)C(C)(C)S
inactive: Potency [1] | Potency [2] | Potency [3] | Potency [4]

Cc1cc(C(=C2C=CC(=Nc3ccc(S(=O)(=O)O)cc3S(=O)(=O)O)C=C2)c2ccc(Nc3ccc(S(=O)(=O)O)cc3)cc2)ccc1N
inactive: Potency [1] | Potency [2] | Potency [3] | Potency [4]

CCCCC[Si](OCC)(OCC)OCC
inactive: Potency [1] | Potency [2] | Potency [3] | Potency [4]

CCCCCCCCCCCCCCBr
inactive: Potency [1] | Potency [2] | Potency [3] | Potency [4]

Cc1ccc(Cl)cc1
inactive: Potency [1] | Potency [2] | Potency [3] | Potency [4]

CN(C)CCOC(=O)C(c1ccccc1)C1(O)CCCC1 (stereo not given)
inactive: Potency [1] | Potency [2] | Potency [3] | Potency [4]

CN(N=O)C(=O)N[C@@H]1[C@@H](O)[C@H](O)[C@@H](CO)O[C@@H]1O
inactive: Potency [1] | Potency [2] | Potency [3] | Potency [4]

CCCCCC(CC)OC(=O)CCCOc1ccc(Cl)cc1Cl (stereo not given)
inactive: Potency [1] | Potency [2] | Potency [3] | Potency [4]

Nc1ccc2cc(S(=O)(=O)O)cc(O)c2c1N=Nc1ccccc1C(F)(F)F
inactive: Potency [1] | Potency [2] | Potency [3] | Potency [4]

O=C(O)CNC(=O)c1ccccc1
inactive: Potency [1] | Potency [2] | Potency [3] | Potency [4]

CCCC(C)c1ccccc1O (stereo not given)
inactive: Potency [1] | Potency [2] | Potency [3] | Potency [4]

c1ccsc1
inactive: Potency [1] | Potency [2] | Potency [3] | Potency [4]

C[Si]1(C)O[Si](C)(C)O[Si](C)(C)O[Si](C)(C)O[Si](C)(C)O1
inactive: Potency [1] | Potency [2] | Potency [3] | Potency [4]

C=CCCC
inactive: Potency [1] | Potency [2] | Potency [3] | Potency [4]

O=C=NC1CCC(CC2CCC(N=C=O)CC2)CC1 (stereo not given)
inactive: Potency [1] | Potency [2] | Potency [3] | Potency [4]

CC(=O)Oc1ccc(C2(c3ccc(OC(C)=O)cc3)Oc3ccccc3NC2=O)cc1
inactive: Potency [1] | Potency [2] | Potency [3] | Potency [4]

C=C(C)OC(C)=O
32.7 µM (active) and inactive: Potency [3]
inactive: Potency [1] | Potency [2] | Potency [4]

COC(=O)c1ccccc1C(=O)O
inactive: Potency [1] | Potency [2] | Potency [3] | Potency [4]

CC1=NN(c2cc(Cl)c(S(=O)(=O)O)cc2Cl)C(=O)C1N=Nc1ccc(S(=O)(=O)O)cc1 (stereo not given)
inactive: Potency [1] | Potency [2] | Potency [3] | Potency [4]
